Measurements reported in PubChem BioAssay.
“And” between values parts separate entries of the source, which are not always exact repeats. Equal entries are not always repeated. The source made the active and inactive calls.

Key:
[1] = A549 cell viability effects, profiling panel, calcein-AM fluorescence, 48 h, basal (AID 1162); conditions: higher = more signal
[2] = adipocyte viability effects, profiling panel, cell-based, 3T3-L1 adipocytes, calcein-AM fluorescence, 48 h, basal (AID 1163); conditions: 3T3-L1 adipocytes viability, higher = more signal
[3] = HepG2 cell viability effects, profiling panel, calcein-AM fluorescence, 48 h, basal (AID 1164); conditions: higher = more signal
[4] = MM1S cell viability effects, profiling panel, calcein-AM fluorescence, 48 h, basal (AID 1165); conditions: higher = more signal;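 note: viability of MM1S multiple myeloma cells under basal unstimulated conditions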
[5] = basal RPMI8226 viability, no added stimulus, profiling panel, cell-based, calcein-AM fluorescence, 48 h, PK04 Diversity Set (AID 1166); conditions: RPMI8226 myeloma viability, higher = more signal;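 note: cells grown under basal conditions without added stimulus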
[6] = basal HepG2 mitochondrial membrane potential changes, profiling panel, cell-based, JC-1 fluorescence, 24 h, 100 nL compound (AID 1167); conditions: higher = more signal
[7] = basal 3T3-L1 adipocyte mitochondrial potential changes, profiling panel, cell-based, JC-1 fluorescence, 3T3-L1 adipocytes, 24 h, 100 nL compound (AID 1168); conditions: JC-1 mitochondrial fluorescence, higher = more signal, called active from +8 up or from −8 down
[8] = basal RPMI8226 mitochondrial membrane potential changes, profiling panel, cell-based, JC-1 fluorescence, 24 h, 100 nL compound (AID 1169); conditions: RPMI8226 myeloma, JC-1 mitochondrial potential fluorescence, higher = more signal
[9] = basal MM1S mitochondrial membrane potential changes, profiling panel, cell-based, JC-1 fluorescence, 24 h, 100 nL compound (AID 1170); conditions: higher = more signal
[10] = A549 lung cancer cell viability effects, profiling panel, resazurin fluorescence, 24 h, PK04 Diversity Set (AID 1171); conditions: higher = more signal, called active from +8 up or from −8 down
Note: test concentration not given here.

SMILES | z-score [1] | z-score [2] | z-score [3] | z-score [4] | z-score [5] | z-score [6] | z-score [7] | z-score [8] | z-score [9] | z-score [10]
C=C[C@H](OC)[C@@H](O)c1ccc(O)c(F)c1 | -0.52 and -0.4 | -0.345 and -0.128 | -0.0991 and 0.594 | -1.17 and 1.06 | 0.544 and 0.196 | -0.914 and 0.658 | -0.186 (inactive) and -0.636 (inactive) | 0.675 and 0.679 | -0.0752 and -0.474 | -0.535 (inactive) and -0.0165 (inactive)
C=CCN(C(=O)C1N(c2c(Cl)cccc2CO)C(=O)C2C(C(=O)O)C3C=CC21O3)c1ccc(OC)cc1 (stereo not given) | -0.211 and 1.87 | 1.02 and 0.581 | -0.915 and 1.6 | 0.972 and -0.224 | -0.998 and 0.529 | -0.877 and 0.862 | -0.955 (inactive) and 0.659 (inactive) | -0.106 and -0.544 | 0.644 and 0.576 | -0.475 (inactive) and 1.02 (inactive)
C=C[C@@H](C)[C@@H](O)c1ccc(OCCO)cc1 | -0.61 and 0.227 | 0.513 and 0.464 | -0.976 and 0.692 | 0.958 and -0.872 | -0.754 and 0.96 | 0.299 and 1.09 | -0.82 (inactive) and -0.165 (inactive) | -0.0815 and 0.346 | 0.287 and -0.925 | 0.175 (inactive) and -0.652 (inactive)
Cc1ccc(S(=O)(=O)N[C@H]2COC(=O)[C@@H](Cc3ccccc3)NC(=O)[C@@H](C)COC(=O)CC=C[C@@H]2C)cc1 | 0.671 and -0.545 | -0.433 and 1.08 | 0.364 and -1.68 | -1.13 and 1.05 | -0.372 and -0.784 | 0.0571 and -0.176 | -0.517 (inactive) and -0.812 (inactive) | -0.259 and 0.107 | 0.242 and -1.28 | 0.0258 (inactive) and 0.392 (inactive)
Cc1cc2c(nc1C)CCCN2CC(O)CN1CCCc2nc(-c3ccc(Br)cc3)ccc21 (stereo not given) | -0.243 and -0.599 | 0.929 and 0.303 | -0.749 and -0.129 | 0.916 and -1.24 | -2.13 and -0.178 | 0.36 and 0.768 | -0.855 (inactive) and -1.29 (inactive) | 0.144 and -0.0117 | -0.488 and 0.538 | -0.347 (inactive) and 0.0661 (inactive)
C[N+](C)(C)CCCCCCNC(=O)[C@H]1C[C@H]2C(=O)N[C@@H](CCCC[N+](C)(C)C)C(=O)N2[C@H]1c1cccc(OCCO)c1 | 0.47 and -0.453 | -0.32 and -0.34 | 0.427 and -0.245 | 0.0606 and -0.353 | 0.366 and 0.635 | -0.112 and -1.53 | 0.418 (inactive) and 0.566 (inactive) | -0.192 and 0.231 | -0.644 and -0.272 | -0.154 (inactive) and -0.311 (inactive)
COC(=O)CC=C[C@@H](C)[C@@H](CO)NS(=O)(=O)c1ccc(C)cc1 | -0.188 and 0.816 | -0.466 and -0.0209 | -0.252 and 0.461 | -0.243 and 0.811 | -0.101 and 0.667 | -0.328 and 0.817 | -0.0819 (inactive) and -0.161 (inactive) | -0.827 and 0.601 | -0.0943 and -0.285 | 0.827 (inactive) and -0.832 (inactive)
CO[C@H]1COC(=O)CC=C[C@H](C)[C@H](OC)COC(=O)[C@@H](C)COC(=O)CC=C[C@@H]1C | -0.26 and 0.27 | 0.0599 and 0.0256 | 0.0517 and 1.24 | 0.183 and 0.0455 | -0.409 and 0.728 | 0.152 and 1.09 | -0.317 (inactive) and 0.125 (inactive) | -0.429 and 0.0879 | 0.688 and 0.438 | 0.211 (inactive) and -0.379 (inactive)
CCOC(=O)[C@@H]1CC=C2CC1C(=O)N1CCC[C@@H]1[C@H]2O[Si](C)(C)C(C)(C)C (stereo not given in full) | -0.366 and -0.566 | -0.0834 and 0.84 | -0.45 and -1.76 | -0.204 and -0.227 | -1.71 and -2.37 | -1.48 and 0.214 | -0.649 (inactive) and 0.192 (inactive) | -0.0804 and 0.132 | 0.144 and 0.321 | 0.016 (inactive) and 2.5 (inactive)
C=CC[C@@H](O)c1ccc(O)c2ccccc12 | 0.292 and 0.405 | -0.0851 and -0.0172 | 0.23 and -0.354 | -2.77 and -2.68 | -3.06 and -4.28 | -2.14 and -2.66 | 0.0544 (inactive) and -0.0565 (inactive) | -0.887 and -0.994 | -1.63 and -1.56 | -0.308 (inactive) and -0.572 (inactive)
CC(=O)OC[C@H]1O[C@H](C#CC(C)(C)C)C=C[C@@H]1OC(C)=O | -0.327 | -0.274 | -0.24 | -3.02 | -1.73 | -0.888 | 0.386 (inactive) | -0.776 | 0.085 | -0.595 (inactive)
CO[C@@H]1COC(=O)[C@H](Cc2ccccc2)NC(=O)CC=C[C@@H](C)[C@H](OC)COC(=O)[C@@H](C)NC(=O)CC=C[C@H]1C | -0.0911 and -0.304 | 0.686 and -0.191 | 0.0488 and 1.09 | 0.144 and 0.329 | 0.173 and 1.12 | 0.999 and -0.15 | 0.67 (inactive) and 1.56 (inactive) | 0.645 and -0.266 | 0.452 and 0.623 | 0.632 (inactive) and 0.35 (inactive)
CC[C@@H]1C(Sc2ccccc2)C(C(=O)O)[C@H](c2ccc(C)cc2)N1S(=O)(=O)c1ccc(C)cc1 (stereo not given in full) | 0.0996 and 0.624 | -0.505 and 0.311 | 0.364 and 0.126 | 0.702 and 1.11 | -0.528 and -0.148 | -0.446 and 0.366 | 0.164 (inactive) and 0.619 (inactive) | 0.296 and -0.369 | -0.152 and -0.291 | -0.631 (inactive) and -1.02 (inactive)
COC(=O)C1=C(C)N(Cc2ccccc2)C2=C(C(C)=O)C[C@@](O)(C(=O)OC)C(=O)N2[C@@H]1c1ccccc1 | -0.112 and 0.965 | 0.501 and 0.0527 | -0.491 and 0.55 | 1.11 and 0.699 | -0.0117 and 1 | 0.931 and 0.372 | 0.227 (inactive) and -0.00623 (inactive) | 0.689 and -0.71 | -0.16 and -0.174 | 1.25 (inactive) and 1.03 (inactive)
